# In PubChem BioAssay:
# Results filed as inconclusive are left out. Calls of active or inactive are those of the source. Unless noted, no cut-off is given here; in the data, nearly all actives have IC50 up to about 30 µM.
# Legend:
# [1] = JHH-DIPG-1 glioma cell viability, MIPE5.0 library, CellTiter-Glo luminescence, qHTS (AID 1347067; cut-off not given, nearly all actives have AC50 up to about 26 µM;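 note: cells exposed to compound for 48 hours before readout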); conditions: JHH-DIPG-1 glioma viability, CellTiter-Glo ATP luminescence
# [2] = growth inhibition of DIPG cells – cell-based, MIPE5.0 library, qHTS (AID 1347068); conditions: SU-DIPG-XXV viability;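 for IC50: cells exposed to compound for 48 hours before viability readout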
# [3] = P. berghei load reduction in hepatocytes – cell-based, HepG2, luciferase luminescence, HepG2 viability, primary screen (AID 624349; in the data active = parasite load remaining mostly below about 12%, no sharp cut-off; inactive = mostly above about 10%;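 note: 100% = mean of DMSO negative control wells on the same plate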); conditions: P. berghei liver stage in HepG2, luciferase luminescence, concentration not given here; parasite load remaining: stronger effect = lower value; viability: measured here: HepG2 viability without parasites
# [4] = growth inhibition of DIPG cells – cell-based, MIPE4.0 library, CellTiter-Glo luminescence, qHTS (AID 1347066; cut-off not given, nearly all actives have AC50 up to about 30 µM;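 note: cells exposed to compound for 48 hours before readout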); conditions: SU-DIPG-VI viability, CellTiter-Glo ATP luminescence
# [5] = compounds altering HSF1 focus formation in cells – imaging, Selleck Cancer Library (AID 1347162; in the data active = plate-normalised HSF1 focus index below about 0.46); conditions: human cells, HSF1 nuclear foci imaging, at 10 µM; SSMD: measured here: HSF1 foci SSMD mean; cell count: measured here: cell number; plate-normalised HSF1 focus index: stronger effect = lower value
# [6] = tested on: Hepatitis C virus NS3 helicase; test: blockers of NS3h binding to ssDNA – biochemical, fluorescence polarization, LOPAC1280 library, primary screen (AID 687035; in the data active = inhibition above about 37%); conditions: Purified HCV NS3 helicase, Cy5-dT15 ssDNA binding fluorescence polarization; stronger effect = higher value; concentration not given here
# [7] = compounds altering Cy5-DNA-NS3h complex signal – biochemical, LOPAC1280, artefact control for HCV NS3 helicase inhibitor project (AID 687037; call rule not given here); conditions: Cy5-DNA-NS3h complex fluorescence interference counterscreen
# [8] = viability loss with induced miR-34 in A549 – imaging, A549 dox-inducible miR-34, nuclei and caspase counts, primary screen (AID 1347080;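 active = compounds whose cell count with miR-34 switched on is under 0.7 times the count with it off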); conditions: A549 miR-34 inducible, Hoechst nuclei count, 48 h
# [9] = blockers of cellular phospholipid synthesis – cell-based, LOPAC library, screen 4, primary screen (AID 1347384; call rule not given here); conditions: animal cells, phospholipid biosynthesis inhibition screen; at 10 µM
# [10] = galactose survival enhancers in mitochondrial complex I cybrids – cell-based, galactose medium, ATP luminescence, primary screen (AID 1645843;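 active = z-score of at least 1.8 in each of two replicates, scored against plate mean and spread of sample wells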;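 note: positive z means more ATP and so rescue of galactose-driven cybrid death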); conditions: complex I mutant cybrid cells, 72 h, stronger effect = higher value
smiles,measurement,setting,value
CC(=O)O/N=C1\C(=O)N(Cc2cc(Cl)ccc2Cl)c2ccc(Cl)cc21,AC50,[1],23.5 µM (active)
same,IC50,[2],8.33 µM (active)
NC(=O)c1ccc2nc(-c3ccc(Oc4ccc(Cl)cc4)cc3)[nH]c2c1,parasite load remaining,[3],38.6% (inactive)
same,viability,[3],91.3%
same,outcome,[4],inactive
same,outcome,[2],inactive
same,SSMD,[5],0.89
same,cell count,[5],6720
same,plate-normalised HSF1 focus index,[5],1.06 (inactive)
CCN1/C(=C/C(C)=O)Sc2ccc(OC)cc21,parasite load remaining,[3],36.4% (inactive)
same,viability,[3],92.3%
same,inhibition,[6],-4% (inactive)
same,fluorescence ratio (interference),[7],0.9 (inactive)
same,outcome,[1],inactive
same,outcome,[2],inactive
same,fold change,"[8]; stronger effect = lower value, cell number ratio, induced over uninduced",1.04 (inactive)
same,fold change,[8]; measured here: relative caspase fold change +Dox/-Dox,1.19
same,cell count,"[8]; measured here: total cells with miR-34 induction, stronger effect = lower value",7360
same,cell count,[8]; measured here: total cells without miR-34 induction,7040
same,outcome,[9],inactive
same,z-score,[10],0.785 (inactive)
COC1CC(C(=O)c2ccc3c(N)ncc(-c4ccc(-c5cnn(C)c5)cc4)c3n2)C1 (stereo not drawn),outcome,[1],inactive
same,outcome,[2],inactive
COc1cc2nccc(Oc3ccc(NC(=O)c4cn(C(C)C)c(=O)n(-c5ccc(F)cc5)c4=O)cc3F)c2cc1OC,outcome,[1],inactive
same,outcome,[2],inactive
CCC1CCCCN1C(=O)n1ncc(C(O)(c2ccccc2)c2ccccc2)n1 (stereo not drawn),outcome,[2],inactive
Cn1cc(-c2ccc(-c3cncc(Cl)c3N3CCC4(CCNC4=O)CC3)cc2)cn1,outcome,[1],inactive
same,outcome,[2],inactive
